AI-2 QS mod: Vibrio harveyi AI-2 quorum sensing modulators, primary screen, JMH597 strain, luminescence/OD600 ratio | Vibrio harveyi JMH597 AI-2 luminescence/OD600 ratio, 9 h; active compounds read low; strain lacks LuxN and CqsS sensors; 0 = neutral-control median | activity change, % at 7.5 µM | 0.4% of 300,000 active | AID 2094, 2009; in the data active = activity change below about -75%, passing the limit was not always enough; inconclusive = no clear call, values can overlap the other calls;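 also: luminescence divided by OD600 gain over 9 h not by final OD600 alone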
Mot1-301 SUMO: yeast Mot1-301 growth rescue at high temperature, primary screen, SUMOylation pathway inhibitor project, S. cerevisiae, ATP luminescence, 38.5C | S. cerevisiae Mot1-301 growth rescue; percent above DMSO median, 100 means doubled | growth rescue, % at 18.8 µM | 1% of 320,000 active | AID 2716, 2010;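 active = every valid replicate shows activation above 250% relative to neutral control wells; inactive = the rest, any valid replicate at or below 250%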;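 also: OY570 slx delta 5 strain wells were the positive control but not used for scaling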
GRIN3A LBD mod: binders of NR3A ligand-binding domain, primary screen, biophysical, differential scanning fluorimetry, uHTS | Glutamate receptor ionotropic, NMDA 3A (GRIN3A) ligand-binding domain | NR3A LBD differential scanning fluorimetry, Tm shift; 0% = protein alone, 100% = glycine-bound protein | Tm shift relative to glycine control, % at 25 µM | 2.5% of 340,000 active | AID 1259313, 2017;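 active = melting temperature shift of at least 10% of the positive control shift, at one fixed dose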
NTR1 ag: agonists of human NTR1, primary screen, imaging, U2OS cells, beta-arrestin-GFP, high content | Neurotensin receptor type 1 (Homo sapiens), P30989 | AID 493036, 2011 | NTR1-U2OS beta-arrestin-GFP spot imaging, agonist mode | activation, % at 20 µM | 0.17% of 330,000 active;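 active = activation at or above 40% of the spot to cytoplasm intensity ratio, with at least 20 cells analyzed; inconclusive = wells under 20 cells, flagged as cytotoxic or low count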;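 also: 0% = DMSO without peptide and 100% = 100 nM NTR1 peptide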
Cardio protect: cardioprotection against H2O2-induced cell death, primary screen, uHTS, H9c2 cells, ATPLite luminescence. 0.63% of 360,000 active. protection from H2O2 cell death, % at 20 µM. H9c2 cardiomyocytes, H2O2 injury protection, 2 h. AID 588492, 2011;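 active = compounds giving at least 50% protection of heart cells from peroxide-induced death in the single-dose screen, raw or plate-pattern-corrected value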;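 also: 0% = DMSO wells with peroxide and 100% = DMSO wells without peroxide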
AHR act: AHR activators, primary screen, cell-based, luminescence, luciferase reporter, human. Aryl hydrocarbon receptor (Homo sapiens), P35869. AHR-responsive luciferase reporter cells. activation, % at 5 µM. 2.5% of 320,000 active. AID 2796, 2010; in the data active = activation above about 47%;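 also: 0% = vehicle wells and 100% = reference agonist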
Target sequence (P35869 whole entry, looked up): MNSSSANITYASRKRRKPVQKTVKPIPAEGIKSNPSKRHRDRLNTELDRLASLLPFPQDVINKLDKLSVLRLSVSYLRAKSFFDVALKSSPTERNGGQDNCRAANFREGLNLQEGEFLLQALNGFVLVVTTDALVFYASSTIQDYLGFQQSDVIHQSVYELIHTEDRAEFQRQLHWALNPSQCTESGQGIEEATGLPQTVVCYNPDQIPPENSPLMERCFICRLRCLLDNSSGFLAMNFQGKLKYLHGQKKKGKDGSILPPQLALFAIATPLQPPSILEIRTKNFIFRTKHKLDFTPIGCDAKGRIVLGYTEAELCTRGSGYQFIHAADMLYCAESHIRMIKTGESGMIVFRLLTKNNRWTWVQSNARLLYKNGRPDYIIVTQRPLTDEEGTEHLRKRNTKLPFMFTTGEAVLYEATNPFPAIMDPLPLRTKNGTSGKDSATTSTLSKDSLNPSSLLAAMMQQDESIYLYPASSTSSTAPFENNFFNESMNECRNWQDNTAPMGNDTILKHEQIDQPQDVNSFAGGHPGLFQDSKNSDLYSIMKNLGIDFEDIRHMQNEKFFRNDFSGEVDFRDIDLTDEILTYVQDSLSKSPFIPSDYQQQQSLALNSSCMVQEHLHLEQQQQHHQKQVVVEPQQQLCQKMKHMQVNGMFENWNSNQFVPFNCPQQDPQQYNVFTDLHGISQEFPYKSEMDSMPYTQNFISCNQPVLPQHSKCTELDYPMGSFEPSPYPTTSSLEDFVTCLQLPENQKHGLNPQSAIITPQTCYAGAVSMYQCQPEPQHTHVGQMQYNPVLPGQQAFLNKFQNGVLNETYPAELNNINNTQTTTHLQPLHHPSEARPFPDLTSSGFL
Active calls of the source: *. A selection: hits, their analogues and other compounds. The true share with any hit is near 6.2%.

How did COc1ccc(/C=N/Nc2cc(N(C)C)nc(N(C)C)n2)cc1 do in these assays?
AI-2 QS mod: 4; Mot1-301 SUMO: -17; GRIN3A LBD mod: -9; NTR1 ag: 9; Cardio protect: -4; AHR act: 49*

What do the screens show for `CCCN1CCC(=O)NC1=S`?
GRIN3A LBD mod: -1; Cardio protect: 3

What do the screens show for `Cc1noc(C)c1COc1ccc(C(=O)N2CCN(c3ccccc3O)CC2)cc1`?
Mot1-301 SUMO: -10; GRIN3A LBD mod: 0; NTR1 ag: 7; Cardio protect: 2; AHR act: 0

Results for CC1=Nc2ccccc2/C1=C/c1c(N)n2c(S(=O)(=O)CC(C)C)nsc2nc1=O ?
AI-2 QS mod: 15; GRIN3A LBD mod: 16*; Cardio protect: -1

How did COc1ccccc1N(CC(=O)N(C)Cc1ccccc1)S(=O)(=O)c1cccs1 do in these assays?
Mot1-301 SUMO: 53; GRIN3A LBD mod: 1; NTR1 ag: 3; Cardio protect: -2; AHR act: -1

What do the screens show for `C=CCn1c(N)c(C(=O)Nc2ccccc2)c2nc3ccccc3nc21`?
AI-2 QS mod: 32; Mot1-301 SUMO: -4; GRIN3A LBD mod: 13*; NTR1 ag: 29; Cardio protect: -3; AHR act: -5

How did Cc1cc(NC(=O)c2ccc(Cl)cc2)cc(C)c1OCC(=O)N1CCOCC1 do in these assays?
AI-2 QS mod: 8; Mot1-301 SUMO: 7; GRIN3A LBD mod: 13*; NTR1 ag: 0; Cardio protect: -14; AHR act: 7

What do the screens show for `CC1=NN(c2cccc(C(=O)O)c2)C(=O)/C1=C\C=C/c1ccccc1`?
AI-2 QS mod: 40; GRIN3A LBD mod: 12*; NTR1 ag: 18; Cardio protect: -14

What do the screens show for `COc1ccccc1NC(=O)c1sc2nc(C)cc(C)c2c1N`?
AI-2 QS mod: 9; Mot1-301 SUMO: -1; GRIN3A LBD mod: -1; NTR1 ag: 1; Cardio protect: -4; AHR act: 50*

Results for C[C@@]12C(=O)Nc3ccc(F)cc3C(=O)N1[C@H]1c3cc(Br)ccc3OC[C@@H]1[C@@H]2c1ccccc1 ?
Mot1-301 SUMO: 349*; GRIN3A LBD mod: -9; NTR1 ag: -2; Cardio protect: -7; AHR act: 5

How did COc1ccc(OCC(=O)NC(=S)Nc2ccc3c4c(cccc24)CC3)cc1 do in these assays?
AI-2 QS mod: 11; Mot1-301 SUMO: -11; GRIN3A LBD mod: -4; NTR1 ag: 0; Cardio protect: 3; AHR act: 5

What do the screens show for `O=C(O)c1ccccc1C(=O)N1N=C2/C(=C/c3cccc([N+](=O)[O-])c3)CCCC2C1c1cccc([N+](=O)[O-])c1` (centres undefined)?
AI-2 QS mod: 1; Mot1-301 SUMO: 15; GRIN3A LBD mod: 8; NTR1 ag: 1; Cardio protect: -5; AHR act: 6

Results for COCCNC(=O)C1CCCN(C(=O)c2cc(-c3ccccc3)cs2)CC1 (centres undefined) ?
Cardio protect: -5

What do the screens show for `OC(CNCc1cccnc1)COc1ccc2ccccc2c1` (centres undefined)?
AI-2 QS mod: 4; Mot1-301 SUMO: 4; GRIN3A LBD mod: -3; NTR1 ag: -1; Cardio protect: 1

What do the screens show for `COc1cccc(-c2cnc3c(NC(C)=O)cc(-c4ccc(C(=O)NC5CC5)cc4)cn23)c1`?
Cardio protect: 32

What do the screens show for `CCc1nc2ccc(C(=O)NCc3ccc4c(c3)OCO4)cn2c1N(C)C(=O)Cc1ccccc1`?
Cardio protect: 10

What do the screens show for `COc1ccc2c(c1)cc(C(=O)O)n2C`?
AI-2 QS mod: 38; Mot1-301 SUMO: -9; GRIN3A LBD mod: 0; NTR1 ag: 5; Cardio protect: 3; AHR act: 2

What do the screens show for `Oc1ccc(C=NNC(=S)Nc2cccnc2)nc1`?
GRIN3A LBD mod: 11*; Cardio protect: -12

How did COC(=O)c1[nH]c2ccc(C)cc2c1NC(=O)Oc1ccccc1 do in these assays?
AI-2 QS mod: 20; Mot1-301 SUMO: -17; GRIN3A LBD mod: 2; NTR1 ag: 1; Cardio protect: 7; AHR act: 54*

Results for COc1cccc(/C=N/NC(=O)CNC(=O)/C=C\c2ccccc2)c1O ?
AI-2 QS mod: 12; Mot1-301 SUMO: 8; GRIN3A LBD mod: -1; NTR1 ag: 62*; Cardio protect: 52*; AHR act: 2

What do the screens show for `COc1ccc(-c2sc3ccccc3c2-c2ccc(O)cc2)cc1`?
Mot1-301 SUMO: 17; GRIN3A LBD mod: 14*; NTR1 ag: 26; Cardio protect: -23; AHR act: 25

Results for Cc1ccc(NC(=O)Cn2nnc(C(=O)NCc3ccc(Cl)cc3)c2N)cc1F ?
AI-2 QS mod: 13; Mot1-301 SUMO: -11; GRIN3A LBD mod: 13*; NTR1 ag: 1; Cardio protect: -2; AHR act: 0

What do the screens show for `Oc1ccc(-c2nc3ccc4ccccc4c3c3c2CCC3)cc1O`?
AI-2 QS mod: -17; Mot1-301 SUMO: 50; GRIN3A LBD mod: 13*; NTR1 ag: 26; Cardio protect: 88*; AHR act: 4

How did CC1(c2ccc3ccccc3c2)NC(=O)N(CC(=O)Nc2cccc(S(=O)(=O)N3CCOCC3)c2)C1=O (centres undefined) do in these assays?
AI-2 QS mod: 4; Mot1-301 SUMO: -4; GRIN3A LBD mod: -2; NTR1 ag: 0; Cardio protect: -3; AHR act: 49*

What do the screens show for `CCOc1ccccc1C(C(=O)NC1CCCCC1)N(C(=O)c1csnn1)C1CC1` (centres undefined)?
Mot1-301 SUMO: 7; GRIN3A LBD mod: 1; NTR1 ag: -1; Cardio protect: 0; AHR act: 1

What do the screens show for `Cc1cccc(NC(=O)COc2coc(CN3CCN(c4ccccc4)CC3)cc2=O)c1C`?
AI-2 QS mod: 10; GRIN3A LBD mod: 0; NTR1 ag: 0; Cardio protect: -1; AHR act: 0

Results for O=c1[nH]c(=S)[nH]c2c1C(c1ccc(Cl)cc1)OC(C1CCCCC1)C2 (centres undefined) ?
Cardio protect: 0
